# KCNQ2 block: blocks the rat KCNQ2 potassium channel; actives 1.1% (n = 310,000); AID 2156; O88943; B-score at 10 µM; CHO-K1 KCNQ2, FluxOR thallium flux, 20 min; hits give low values;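 active = fluorescence ratio B-score at most minus 3 library SDs, with starting brightness B-score within 2 library SDs, cut at about -5.5 in these data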
# KCNQ2 pot: KCNQ2 (rat) channel potentiation; CHO-K1 KCNQ2, FluxOR thallium flux fluorescence; hits give high values; B-score at 10 µM; actives 0.54% (n = 310,000);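 active = fluorescence ratio B-score at least 3 SD of library B-scores, with initial fluorescence B-score within 3 of them, cut at about 5.3 in these data; same plate scores as AID 2156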;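 note: B-score of peak minus minimum over baseline fluorescence ratio after K+ and Tl+ stimulus; positive B-score means potentiation of KCNQ2 with more thallium influx and brighter signal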
# Kir21 conf inh: confirmation of mouse Kir2.1 potassium channel inhibitors; shares compounds with KCNQ2 pot; Kir2.1-expressing cells, FluxOR thallium flux fluorescence; hits give low values; Tl flux remaining, % of negative control (hits give low values), % at 10 µM; actives 41% (n = 2,300); AID 2032;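 active = Primary-screen hit whose thallium flux fell at least 3 control SD below untreated wells in both duplicates, with normal baseline fluorescence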;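 note: 0% = blank wells without stimulus and 100% = stimulated no-compound controls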
# HEK293 Tl flux: parental HEK293 activity in Kir2.1 inhibitor counter-screen | shares compounds with KCNQ2 pot | parental HEK293 cells, FluxOR thallium flux fluorescence; 0% = unstimulated blank wells | FluxOR signal as % of negative control (100 = no effect), % at 10 µM | actives 19% (n = 2,300) | AID 2105;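 active = dye signal at least 3 control SD above or below untreated wells in both duplicates, raw fluorescence within 3, either direction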;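 note: percent is based on the flux ratio of peak minus minimum fluorescence over baseline F0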
# CHO-K1 Tl ctr: parental CHO-K1 activity in KCNQ2 potentiator counter-screen. AID 2282. shares compounds with KCNQ2 pot. parental CHO-K1 cells, FluxOR thallium flux fluorescence; zero = vehicle mean+3SD, 100% = vehicle-minus-blank window. actives 43% (n = 1,200). activity increase over 3SD of controls, % at 10 µM;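 active = signal rise of at least 3 SD above the untreated control mean, in both duplicate wells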;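 note: counter screen of KCNQ2 potentiator hits so any rise reflects channel-independent effects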
# KCNQ1 pot spec: selectivity of KCNQ2 potentiators: effect on human KCNQ1 | shares compounds with KCNQ2 pot | CHO KCNQ1 stable, FluxOR thallium flux fluorescence; beyond 3SD, as % of vehicle-control signal | activation over 3SD threshold, % at 10 µM | actives 28% (n = 1,200) | AID 2283;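 active = fluorescence ratio rise of at least 3 SD of vehicle wells above their mean, in both replicate wells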;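 note: 0% = vehicle mean plus 3 SD and 100% = vehicle minus unstimulated blank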
# KCNQ2 pot conf: confirmation of rat KCNQ2 potassium channel potentiators; potentiation, less the hit threshold, % at 10 µM; shares compounds with KCNQ2 pot; actives 68% (n = 1,200); AID 2287; CHO-KCNQ2 cells, FluxOR thallium flux fluorescence;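 active = fluorescence ratio rising 3 SD or more over the vehicle control mean in both replicates, plus primary screen hit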;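 note: peak minus minimum thallium fluorescence divided by baseline after K/Tl stimulus; 0% = vehicle mean plus 3 SD and 100% = vehicle minus unstimulated blank difference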
# Kir21 spec: tests whether KCNQ2 potentiators also affect mouse Kir2.1 | activity over 3SD threshold, % at 10 µM | actives 2% (n = 1,200) | HEK293 Kir2.1, FluxOR thallium flux fluorescence | shares compounds with KCNQ2 pot;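 active = fluorescence ratio rise of at least 3 SD above the vehicle-control mean, seen in both replicates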;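 note: 0% = vehicle mean plus 3 SD and 100% = vehicle minus no-stimulus blank window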
# KCNQ2 W236L pot: KCNQ2 potentiators acting on retigabine-insensitive rat KCNQ2 W236L mutant. shares compounds with KCNQ2 pot. CHO KCNQ2-W236L, automated patch clamp current. current increase over 3SD of negative controls (%), hits give high values, % at 25 µM. actives 10% (n = 940). AID 2558;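 active = current increase at least 3 SD of the untreated controls above them in both duplicate recordings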
# Target sequence (O88943 whole entry W236L, looked up): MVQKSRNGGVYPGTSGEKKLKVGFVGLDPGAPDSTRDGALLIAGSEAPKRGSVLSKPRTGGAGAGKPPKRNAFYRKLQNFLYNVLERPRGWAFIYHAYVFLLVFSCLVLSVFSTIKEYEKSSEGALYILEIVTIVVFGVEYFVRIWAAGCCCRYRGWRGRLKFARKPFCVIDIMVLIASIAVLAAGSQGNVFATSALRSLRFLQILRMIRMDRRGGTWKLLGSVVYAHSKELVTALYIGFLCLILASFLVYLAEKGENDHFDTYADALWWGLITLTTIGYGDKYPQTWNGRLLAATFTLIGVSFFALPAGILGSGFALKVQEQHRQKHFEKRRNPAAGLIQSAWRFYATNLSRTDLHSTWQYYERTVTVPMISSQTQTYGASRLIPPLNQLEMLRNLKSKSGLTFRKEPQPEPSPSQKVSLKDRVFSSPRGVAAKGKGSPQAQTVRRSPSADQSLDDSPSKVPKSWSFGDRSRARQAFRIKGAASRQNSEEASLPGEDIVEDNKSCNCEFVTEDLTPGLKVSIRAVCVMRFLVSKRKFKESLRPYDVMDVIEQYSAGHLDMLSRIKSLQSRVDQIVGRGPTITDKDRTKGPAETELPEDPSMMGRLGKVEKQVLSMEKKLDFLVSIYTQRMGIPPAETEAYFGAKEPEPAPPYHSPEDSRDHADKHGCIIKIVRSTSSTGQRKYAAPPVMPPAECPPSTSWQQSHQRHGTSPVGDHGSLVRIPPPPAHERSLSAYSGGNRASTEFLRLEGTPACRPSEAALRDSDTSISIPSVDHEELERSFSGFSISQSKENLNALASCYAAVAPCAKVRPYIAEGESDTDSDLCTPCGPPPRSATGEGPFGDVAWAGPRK
# Numbers without * were called inactive; i = inactive; nt = not tested or not shown. Shown are actives, neighbours in structure and some others; about 1.6% of the full set was active somewhere.
SMILES,KCNQ2 block,KCNQ2 pot,Kir21 conf inh,HEK293 Tl flux,others
Cc1cccc(-n2c(=S)[nH]c3sc4c(c3c2=O)CCc2ccccc2-4)c1,i,5.6*,i,196%*,CHO-K1 Tl ctr=-11;KCNQ1 pot spec=-26;KCNQ2 pot conf=-10;Kir21 spec=-25;KCNQ2 W236L pot=i
CC(=O)Nc1ccc(S(=O)(=O)N(C)CC(=O)N/N=C/c2ccncc2)cc1,i,0.35,nt,nt,
O=C(CCCC(=O)OCC(Cl)=C(Cl)Cl)Nc1cccc2ccccc12,i,nt,nt,nt,
C=CCNC(=O)N1C2=NC(C(=O)OC)=C(C(=O)OC)[C@@H]3N(Cc4ccccc4)c4ccccc4[C@]23C[C@H]1C(=O)OC,i,0.08,nt,nt,
CCC(C(=O)NC1CCCCCC1)n1nc(C)c2c(C)n(-c3ccccc3)nc2c1=O (configuration not stated),i,1.2,nt,nt,
COc1cccc(C2c3[nH]c4ccccc4c3C[C@H]3C(=O)N(C4CC4)CC(=O)N23)c1 (some centres not stated),i,nt,nt,nt,
O=C(Nc1nnc(-c2ccc(Br)cc2)o1)c1ccco1,i,17*,i,i,CHO-K1 Tl ctr=-6;KCNQ1 pot spec=-17;KCNQ2 pot conf=19*;Kir21 spec=-32;KCNQ2 W236L pot=i
COc1ccccc1N1C(=O)CC(Sc2ccccc2N)C1=O (configuration not stated),i,0.2,nt,nt,
CCCN(CCC)C(=S)NC(=O)c1ccc(-c2ccccc2)cc1,i,14*,i,340%*,CHO-K1 Tl ctr=26*;KCNQ1 pot spec=3.5*;KCNQ2 pot conf=38*;Kir21 spec=-15;KCNQ2 W236L pot=i
CSc1nnc(NC(=O)c2nc(S(=O)(=O)Cc3ccccc3F)ncc2Cl)s1,i,10*,nt,nt,CHO-K1 Tl ctr=-16;KCNQ1 pot spec=-13;KCNQ2 pot conf=50*;Kir21 spec=-54;KCNQ2 W236L pot=18%*
Cc1cccc(OCCC(=O)Nc2ccc(Cl)cc2F)c1,i,2.9,nt,nt,
CCc1ccccc1NC1=NCC(=O)N1Cc1ccc(OC)cc1,i,nt,nt,nt,
CCOC(=O)c1c(-c2ccco2)csc1NC(=O)COC(=O)c1cnc(C)cn1,i,1.1,nt,nt,
COc1ccc(Cn2c(=O)[nH]c3cc(C(=O)N4CCN(Cc5ccccc5)CC4)ccc3c2=O)cc1,i,nt,nt,nt,
Cc1occc1C(=O)NCCCCNC(=O)c1ccoc1C,i,0.46,nt,nt,
COC(=O)c1sc2nc(N3CCCCC3)c3c(c2c1N)CCCC3,i,2,nt,nt,
COCC(=O)O[C@]1(CCN(C)CCCc2nc3ccccc3[nH]2)CCc2cc(F)ccc2[C@@H]1C(C)C,i,nt,31%*,i,
CCCCCCCCn1c2c(c(=N)c3ccccc31)CCC2,-5.7*,-5.7,14%*,i,
CCn1c(COc2cccc(OC)c2)nnc1SCC(=O)Nc1cc(OC)ccc1OC,i,nt,nt,nt,
O=S(=O)(NCC(c1ccc2c(c1)OCO2)N1CCN(c2ccccc2)CC1)c1ccccc1 (configuration not stated),i,nt,nt,nt,
COc1ccc2c(c1)O[C@H](c1ccc3c(c1)OCO3)[C@@H](OC(=O)N[C@H](C)C1CCCCC1)C2=O,i,nt,nt,nt,
CCN(CC(=O)NCc1ccc(F)cc1)C(=O)c1oc2ccccc2c1C,i,nt,nt,nt,
CS(=O)(=O)N(CC(=O)Nc1ccccc1Sc1ccccc1)c1cccc(Br)c1,i,18*,i,i,CHO-K1 Tl ctr=-8;KCNQ1 pot spec=-6;KCNQ2 pot conf=1.7*;Kir21 spec=-40;KCNQ2 W236L pot=i
COc1ccc(NC(=O)C(=O)NNC(=O)COc2ccc(Cl)cc2)c(OC)c1,i,10*,i,318%*,CHO-K1 Tl ctr=0.6*;KCNQ1 pot spec=-31;KCNQ2 pot conf=21*;Kir21 spec=-12;KCNQ2 W236L pot=i
Cc1nn(CC(=O)Nc2cccnc2)c(C)c1[N+](=O)[O-],i,nt,nt,nt,
SMILES,KCNQ2 block,KCNQ2 pot,Kir21 conf inh,HEK293 Tl flux,others
C=CCNCCCOc1ccc(Cl)cc1C(C)(C)C,i,nt,28%*,i,
Cc1ccc(Cl)cc1NC(=S)N(CCCN1CCN(C)CC1)Cc1ccco1,i,nt,nt,nt,
CCOC(=O)C1ON2CCCCC2C1(O)C(F)(F)F (configuration not stated),i,nt,nt,nt,
CCOC(=O)c1c(-c2ccccc2)csc1NC(=O)CCN1C(=O)c2ccccc2C1=O,i,nt,nt,nt,
CCOC(=O)CCCC(=O)N1CCOCCOCCOCC1,i,nt,nt,nt,
O=C(CN1CCCCC1)NC(=O)NCc1ccccc1,i,nt,nt,nt,
COc1ccc(NC(=O)c2ccc3nc(-c4ccccc4)c(-c4ccccc4)nc3c2)c(OC)c1,i,nt,nt,nt,
Cc1ccccc1C(=O)Nc1nnc(SCC(=O)NCc2ccco2)s1,i,1.5,nt,nt,
Cc1cccc(C)c1NC(=O)NC1(C(=O)NCCCN2CCOCC2)CCCCC1,i,0.57,nt,nt,
COc1ccc(NC(=O)COC(=O)Cc2c(F)cccc2Cl)cc1OC,i,0.78,nt,nt,
CCc1nnc2c(NCCc3ccc(OC)c(OC)c3)nc3ccccc3n12,i,11*,i,i,CHO-K1 Tl ctr=9.6*;KCNQ1 pot spec=-14;KCNQ2 pot conf=-22;Kir21 spec=-30
COc1ccc(CCN2CCC(Nc3nc4ccccc4n3Cc3ccc(F)cc3)CC2)cc1,i,nt,i,i,
Oc1c(Cl)cc(Cl)c2c1NCCC2,i,6.3*,i,i,CHO-K1 Tl ctr=4.8*;KCNQ1 pot spec=1.6*;KCNQ2 pot conf=6.1*;Kir21 spec=-42;KCNQ2 W236L pot=i
Cc1cc(C)c(OCC(=O)Nc2nnc(-c3ccco3)o2)c(C)c1,i,nt,nt,nt,
Cc1nccn1CC(=O)N/N=C/c1ccccc1O,i,nt,nt,nt,
CCOC(=O)c1n[nH]n2c1nc(=S)c1ccccc12,i,8.2*,i,391%*,CHO-K1 Tl ctr=-24;KCNQ1 pot spec=-13;KCNQ2 pot conf=43*;Kir21 spec=1.3*;KCNQ2 W236L pot=i
COc1ccccc1C1(CCNC(C)c2cccs2)CCOC(C(C)C)C1 (configuration not stated),i,0.28,40%*,72%*,
Cc1ccc(Cn2nnnc2CN2CCC(NC(=O)C(C)(C)C)CC2)cc1,i,nt,nt,nt,
O=C(O)CSCC(=O)NCc1cccc(C(F)(F)F)c1,i,0.01,nt,nt,
O=C(Nc1ccc(OC(F)F)cc1)Nc1cccc(C(F)(F)F)c1,i,nt,nt,nt,
COc1ccccc1C1CCN(Cc2ccc(Cl)c(Cl)c2)CC1,i,nt,nt,nt,
CC(c1ccccn1)N(CCN(C)C)C(=S)Nc1cccc(F)c1 (configuration not stated),i,1.3,nt,nt,
Cc1c(C(=O)O)oc2ccc(S(=O)(=O)N3CCCC3)cc12,i,nt,nt,nt,
Cc1ccc(SCC(=O)Nc2ccccc2N2CCOCC2)cc1,i,nt,48%*,i,
CC(C)=CCc1c(O)cc(O)c2c1OC(c1ccc(O)cc1)CC2=O (configuration not stated),-7.8*,-7.8,62%*,i,

# High-throughput results: PubChem, Johns Hopkins Ion Channel Center
